Holding throughout (parameters): scale not given: direction of the effect not stated beside the values
For assay [1], the target named is Protein translocase subunit SecA (Escherichia coli (strain K12)) (UniProt P10408). Description: Assay to Identify E. coli SecA ATPase Inhibitors. In kind it is functional. To be noted: 30 µM.
The target of assay [2] is T1, Ubiquitin-activating enzyme e1, putative (Leishmania donovani (strain BPK282A1)) (UniProt E9BSI1).
T1 sequence (whole entry): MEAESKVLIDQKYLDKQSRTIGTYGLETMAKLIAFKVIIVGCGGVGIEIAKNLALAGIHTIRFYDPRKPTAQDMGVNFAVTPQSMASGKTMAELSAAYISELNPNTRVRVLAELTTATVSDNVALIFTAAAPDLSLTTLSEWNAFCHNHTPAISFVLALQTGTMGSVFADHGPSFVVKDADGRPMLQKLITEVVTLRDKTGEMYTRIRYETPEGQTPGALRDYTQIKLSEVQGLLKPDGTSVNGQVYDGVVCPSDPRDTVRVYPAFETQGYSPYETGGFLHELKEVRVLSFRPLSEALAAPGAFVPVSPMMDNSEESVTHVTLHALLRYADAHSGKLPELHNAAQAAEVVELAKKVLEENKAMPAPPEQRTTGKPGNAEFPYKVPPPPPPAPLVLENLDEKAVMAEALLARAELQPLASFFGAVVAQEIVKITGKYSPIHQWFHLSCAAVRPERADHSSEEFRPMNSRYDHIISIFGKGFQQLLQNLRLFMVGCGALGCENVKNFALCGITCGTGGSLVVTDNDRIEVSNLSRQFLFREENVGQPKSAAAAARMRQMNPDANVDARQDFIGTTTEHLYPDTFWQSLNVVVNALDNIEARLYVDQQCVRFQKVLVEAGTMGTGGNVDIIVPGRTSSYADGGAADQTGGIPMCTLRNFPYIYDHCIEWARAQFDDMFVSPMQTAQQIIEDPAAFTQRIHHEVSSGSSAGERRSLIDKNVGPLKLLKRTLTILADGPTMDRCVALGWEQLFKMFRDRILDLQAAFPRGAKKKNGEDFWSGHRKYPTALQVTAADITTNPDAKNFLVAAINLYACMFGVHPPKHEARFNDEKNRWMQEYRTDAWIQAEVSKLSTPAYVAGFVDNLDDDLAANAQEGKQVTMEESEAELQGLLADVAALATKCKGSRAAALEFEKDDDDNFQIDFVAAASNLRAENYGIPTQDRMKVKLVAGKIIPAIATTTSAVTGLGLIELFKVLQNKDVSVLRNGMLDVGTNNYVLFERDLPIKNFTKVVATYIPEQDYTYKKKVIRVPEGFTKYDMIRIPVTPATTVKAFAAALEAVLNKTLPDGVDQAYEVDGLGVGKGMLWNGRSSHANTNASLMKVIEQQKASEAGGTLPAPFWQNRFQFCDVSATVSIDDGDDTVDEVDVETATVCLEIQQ
The assay is described as follows: Leishmania donovani Ubiquitin Activating Enzyme (LdE1). To be noted: 30 µM. The class given is functional.

In assay [3] the target is AMP-activated protein kinase, AMPK (Homo sapiens) (UniProt P54646+O43741+P54619+Q9UGJ0+Q9Y478+Q13131+Q9UGI9). Description: AMP-dependent Kinase enzyme assay. An in vitro enzyme assay that detects ADP turnover that is directly proportional to AMPK activity. This uses naive AMPK that is activated during the assay with MK-8722. The class given is functional. Particulars: 30 µM.

Assay [4] deals with Sialic acid-binding Ig-like lectin 9 (Homo sapiens) (UniProt Q9Y336). Description: Hs-Siglec9 ALPHAscreen SOP 20170721. To be noted: 10 µM. (In general: In Alpha technology, singlet oxygen from a donor bead excites a nearby acceptor bead.)
Sequence of Sialic acid-binding Ig-like lectin 9 (Homo sapiens) (Q9Y336 whole entry): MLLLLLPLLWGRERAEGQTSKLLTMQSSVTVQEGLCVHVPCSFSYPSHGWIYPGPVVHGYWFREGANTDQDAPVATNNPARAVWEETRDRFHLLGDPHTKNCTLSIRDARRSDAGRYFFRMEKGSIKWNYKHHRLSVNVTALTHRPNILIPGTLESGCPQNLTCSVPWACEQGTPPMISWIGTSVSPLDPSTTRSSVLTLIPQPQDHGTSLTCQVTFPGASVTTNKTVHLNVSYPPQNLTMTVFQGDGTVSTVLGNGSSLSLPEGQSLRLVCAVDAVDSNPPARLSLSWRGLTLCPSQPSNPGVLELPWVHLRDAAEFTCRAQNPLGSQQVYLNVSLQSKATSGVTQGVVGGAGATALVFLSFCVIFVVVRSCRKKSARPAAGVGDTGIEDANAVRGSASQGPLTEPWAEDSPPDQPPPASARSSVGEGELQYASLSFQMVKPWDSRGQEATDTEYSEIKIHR
In a further assay the test system is Trypanosoma cruzi. Description: Trypanosoma cruzi phosphomannomutase and mannose-1-phosphate guanylyltransferase assay. The class given is functional. Particulars: 10 µM.
Assay [5] has as its target T2, Arginase-2, mitochondrial (Homo sapiens) (UniProt P78540).
T2 sequence (whole entry): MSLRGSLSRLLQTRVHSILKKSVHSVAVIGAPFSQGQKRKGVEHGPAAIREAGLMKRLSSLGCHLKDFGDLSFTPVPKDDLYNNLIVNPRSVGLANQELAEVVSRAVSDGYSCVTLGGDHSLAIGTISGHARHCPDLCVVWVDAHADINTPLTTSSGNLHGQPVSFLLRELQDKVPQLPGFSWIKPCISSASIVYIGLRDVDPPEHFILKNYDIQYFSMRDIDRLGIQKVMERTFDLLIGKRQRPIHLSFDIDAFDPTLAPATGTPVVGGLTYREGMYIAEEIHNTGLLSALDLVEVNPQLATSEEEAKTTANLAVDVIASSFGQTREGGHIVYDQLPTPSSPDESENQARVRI
The assay is described as follows: in vitro enzyme assay to detect the production of urea directly proportional to the activity of Arginase II. Note: in the data most compounds retested in dose-response had high values. The class given is functional. To be noted: 33.3 µM.

The target in assay [6] is T3, Proteasome subunit beta (Trypanosoma cruzi) (UniProt O96673).
T3 sequence (whole entry): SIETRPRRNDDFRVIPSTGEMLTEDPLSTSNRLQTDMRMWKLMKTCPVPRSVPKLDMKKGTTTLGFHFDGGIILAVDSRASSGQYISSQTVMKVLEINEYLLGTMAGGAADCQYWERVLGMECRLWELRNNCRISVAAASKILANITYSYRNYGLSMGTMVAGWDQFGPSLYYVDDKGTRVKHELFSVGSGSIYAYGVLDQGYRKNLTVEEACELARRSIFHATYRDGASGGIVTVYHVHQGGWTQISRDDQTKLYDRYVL
Description: Trypanosoma cruzi proteasome chymotrypsin-like activity (TcProtChymo) assay. Note: in the data most compounds retested in dose-response had high values. To be noted: 9.37 µM. In kind it is functional.

For a further assay, the species on record is Homo sapiens. Description: To identify inhibition of the IFN signalling (Jak-Stat) pathway via expression of an eGFP reporter gene under the control of an IFN-stimulated response element (ISRE) containing MxA promoter. Particulars: 30 µM. In kind it is functional. (A reporter such as luciferase makes a cellular process visible.)
Assay [7] deals with T4, Tyrosyl-tRNA synthetase, putative (Trypanosoma cruzi (strain CL Brener)) (UniProt Q4DSP6).
T4 sequence (whole entry): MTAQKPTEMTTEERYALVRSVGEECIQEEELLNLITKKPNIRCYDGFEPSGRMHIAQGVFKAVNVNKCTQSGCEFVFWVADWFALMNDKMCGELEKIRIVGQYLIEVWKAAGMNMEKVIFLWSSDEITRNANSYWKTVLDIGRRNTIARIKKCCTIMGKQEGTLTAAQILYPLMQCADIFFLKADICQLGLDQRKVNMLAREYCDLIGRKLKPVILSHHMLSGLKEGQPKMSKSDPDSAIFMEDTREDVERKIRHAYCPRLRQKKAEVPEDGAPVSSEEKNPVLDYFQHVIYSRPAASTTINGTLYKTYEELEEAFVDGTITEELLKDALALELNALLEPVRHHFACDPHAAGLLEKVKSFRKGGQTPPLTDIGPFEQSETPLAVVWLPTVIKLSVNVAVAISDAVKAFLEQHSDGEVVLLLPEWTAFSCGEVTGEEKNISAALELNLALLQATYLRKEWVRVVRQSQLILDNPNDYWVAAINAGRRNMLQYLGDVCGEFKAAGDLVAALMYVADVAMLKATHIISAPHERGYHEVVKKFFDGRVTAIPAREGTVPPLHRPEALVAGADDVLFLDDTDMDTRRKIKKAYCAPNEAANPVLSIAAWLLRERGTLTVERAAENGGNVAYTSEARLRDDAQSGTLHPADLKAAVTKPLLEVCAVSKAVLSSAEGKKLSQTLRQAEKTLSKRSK
Description: Trypanosoma cruzi tyrosyl tRNA synthetase (TcYRS) _High Tyrosine SOP. Note: in the data most compounds retested in dose-response had high values. Particulars: 30 µM. The class given is functional.

The target of assay [8] is T4, Tyrosyl-tRNA synthetase, putative (Trypanosoma cruzi (strain CL Brener)). Description: Trypanosoma cruzi tyrosyl tRNA synthetase (TcYRS) SOP. To be noted: 30 µM. In kind it is functional.
Assay [9] addresses Chromo domain-containing protein 1 (Saccharomyces cerevisiae (strain ATCC 204508 / S288c) (Baker's yeast)) (UniProt P32657). Description: ScCHD-1 Enzyme Inhibition Assay. Note: in the data most compounds retested in dose-response had high values. The class given is functional. Particulars: 30 µM.

For some of these results: Results with a measured potency or affinity are listed apart.

Our source for the Percent Effect values is ChEMBL document CHEMBL3988442, “University of Dundee, Small-Polar-MMV Screening Library” (2021).

Sequence of Protein translocase subunit SecA (Escherichia coli (strain K12)) (P10408 whole entry): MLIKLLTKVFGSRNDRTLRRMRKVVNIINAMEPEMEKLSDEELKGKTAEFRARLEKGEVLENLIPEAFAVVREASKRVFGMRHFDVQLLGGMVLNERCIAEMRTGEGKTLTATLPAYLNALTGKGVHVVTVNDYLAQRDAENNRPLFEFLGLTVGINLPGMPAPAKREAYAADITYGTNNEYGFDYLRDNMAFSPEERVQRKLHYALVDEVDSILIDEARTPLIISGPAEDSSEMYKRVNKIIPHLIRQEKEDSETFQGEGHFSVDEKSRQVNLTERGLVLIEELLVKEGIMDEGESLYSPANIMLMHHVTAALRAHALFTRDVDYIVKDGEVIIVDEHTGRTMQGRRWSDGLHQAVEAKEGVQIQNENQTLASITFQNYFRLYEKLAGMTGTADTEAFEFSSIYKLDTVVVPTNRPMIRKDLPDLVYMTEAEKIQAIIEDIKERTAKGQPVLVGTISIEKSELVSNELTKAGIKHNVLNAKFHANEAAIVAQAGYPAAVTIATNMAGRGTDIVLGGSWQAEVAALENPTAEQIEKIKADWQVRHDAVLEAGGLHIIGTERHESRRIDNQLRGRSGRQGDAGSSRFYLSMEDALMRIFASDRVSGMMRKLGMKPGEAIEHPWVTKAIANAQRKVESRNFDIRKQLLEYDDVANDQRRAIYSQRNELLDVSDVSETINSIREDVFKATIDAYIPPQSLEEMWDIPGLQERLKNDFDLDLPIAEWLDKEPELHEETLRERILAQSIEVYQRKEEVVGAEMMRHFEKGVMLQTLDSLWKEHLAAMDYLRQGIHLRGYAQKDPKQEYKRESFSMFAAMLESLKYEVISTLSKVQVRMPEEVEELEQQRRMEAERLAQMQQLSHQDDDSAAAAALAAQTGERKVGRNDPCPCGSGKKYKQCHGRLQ
Sequence of Chromo domain-containing protein 1 (Saccharomyces cerevisiae (strain ATCC 204508 / S288c) (Baker's yeast)) (P32657 whole entry, the tested form may be a part): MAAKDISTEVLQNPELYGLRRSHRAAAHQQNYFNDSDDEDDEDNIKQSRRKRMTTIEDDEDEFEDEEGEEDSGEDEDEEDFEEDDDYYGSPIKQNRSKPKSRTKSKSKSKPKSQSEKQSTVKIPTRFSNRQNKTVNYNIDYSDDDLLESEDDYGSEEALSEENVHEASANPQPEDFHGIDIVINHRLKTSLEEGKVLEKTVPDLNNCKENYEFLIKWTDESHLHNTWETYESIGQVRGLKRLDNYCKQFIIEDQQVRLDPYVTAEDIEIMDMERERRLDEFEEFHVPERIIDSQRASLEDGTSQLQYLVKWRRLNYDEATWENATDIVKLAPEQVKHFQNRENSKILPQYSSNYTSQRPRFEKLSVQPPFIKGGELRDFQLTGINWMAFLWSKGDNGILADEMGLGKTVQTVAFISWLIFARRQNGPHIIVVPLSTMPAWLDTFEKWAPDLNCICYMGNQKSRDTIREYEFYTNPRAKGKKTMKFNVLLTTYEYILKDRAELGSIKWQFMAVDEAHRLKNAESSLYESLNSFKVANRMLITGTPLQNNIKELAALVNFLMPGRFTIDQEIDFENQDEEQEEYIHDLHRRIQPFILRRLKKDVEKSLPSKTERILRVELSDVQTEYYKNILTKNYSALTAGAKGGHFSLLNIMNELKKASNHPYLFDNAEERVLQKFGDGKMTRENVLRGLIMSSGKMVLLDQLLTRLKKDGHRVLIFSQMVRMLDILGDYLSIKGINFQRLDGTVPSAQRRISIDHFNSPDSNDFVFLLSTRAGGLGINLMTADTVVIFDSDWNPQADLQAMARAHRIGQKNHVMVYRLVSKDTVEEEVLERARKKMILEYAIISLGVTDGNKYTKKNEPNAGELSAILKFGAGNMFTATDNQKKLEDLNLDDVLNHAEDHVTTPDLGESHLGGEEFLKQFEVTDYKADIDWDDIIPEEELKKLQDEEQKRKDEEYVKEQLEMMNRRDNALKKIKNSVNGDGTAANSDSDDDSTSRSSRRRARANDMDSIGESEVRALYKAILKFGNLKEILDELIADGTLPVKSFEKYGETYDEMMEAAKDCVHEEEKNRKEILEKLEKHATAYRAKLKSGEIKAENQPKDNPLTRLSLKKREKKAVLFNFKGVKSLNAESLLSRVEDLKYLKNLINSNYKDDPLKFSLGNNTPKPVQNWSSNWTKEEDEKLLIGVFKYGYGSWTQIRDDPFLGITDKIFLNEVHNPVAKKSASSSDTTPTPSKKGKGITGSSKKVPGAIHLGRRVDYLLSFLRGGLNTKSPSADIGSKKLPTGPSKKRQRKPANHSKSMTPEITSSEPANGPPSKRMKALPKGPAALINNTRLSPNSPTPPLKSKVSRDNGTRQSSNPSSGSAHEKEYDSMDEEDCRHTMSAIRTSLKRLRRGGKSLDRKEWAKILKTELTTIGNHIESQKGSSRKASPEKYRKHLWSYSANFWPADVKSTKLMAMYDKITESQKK

For `Cn1c2c(ccc1=O)CC(NS(C)(=O)=O)CC2` (stereo unspecified), the Percent Effect in [1] was -7.68%; in [2], 5.33%; in [3] it was 5.05%; in [4] it was -7.17%; with Trypanosoma cruzi, -1.97%; in assay [5], -0.233%. In addition, the Percent Effect in [6] is -1.15%; in the assay filed under Homo sapiens, 20.7%; in assay [7], 2.13%; in [8], -3.85%; in assay [9], -1.57%.

For `Cn1cnnc1C1CCCN(C(=O)Cc2ccc3c(c2)OCCO3)C1` (stereo unspecified), the Percent Effect was -1.87% in [1]; 13% in assay [2]; -0.424% in assay [3]; -2.52% in assay [4]; 3.82% in the assay on Trypanosoma cruzi; -1.05% in assay [5]. The Percent Effect in assay [6] was 13.7%; in the assay listed under Homo sapiens, 13.2%; in [7] it was 7.62%; in [8] it was 18.8%; in assay [9], -15.4%.

As for `COc1cccc(COCC(=O)N2CCC(CC(N)=O)CC2)c1`, the Percent Effect in assay [1] is -3.54%; in [2] it was 7.89%; in [3], -1.04%; in assay [4], -0.0672%; with Trypanosoma cruzi it was -6.77%; in assay [5], 5.75%. Besides, the Percent Effect in [6] was 0.334%; in the assay listed under Homo sapiens, 23.7%; in [7], 5.39%; in assay [8], 12.2%; in [9] it was -3.41%.

`N#Cc1ccc(CN2CCC(c3ccnn3CCO)CC2)cc1`: the Percent Effect is -4.87% in assay [1]; 10.5% in [2]; -3.54% in assay [3]; 2.96% in [4]; 0.654% in the assay on Trypanosoma cruzi; -1.8% in [5]. Also, the Percent Effect in [6] was -4.48%; in the assay filed under Homo sapiens, 3.68%; in [7] it was 7.39%; in assay [8], 23.5%; in assay [9], -1.9%.

Take `CCc1n[nH]c(C2CN(C(=O)c3cnns3)CCO2)n1` (stereo unspecified): the Percent Effect in assay [1] is -3.59%; in [2], 0%; in [3] it was 2.14%; in assay [4] it was -2.18%; with Trypanosoma cruzi it was -4.63%; in [5] it was -19%. In addition, the Percent Effect was 2.7% in [6]; 15.6% in the assay filed under Homo sapiens; 1.48% in assay [7]; -3.8% in assay [8]; -1.39% in assay [9].

As for `CCn1cc(CN2CC3CCCN3C[C@H]2C)c(C)n1` (stereo partly specified), the Percent Effect in [1] is -2.31%; in assay [2], 9.46%; in assay [3], 3.58%; in assay [4], -8.58%; in the assay with Trypanosoma cruzi, -1.98%; in [5], -2.09%. Further, the Percent Effect is 20.3% in assay [6]; 2% in the assay filed under Homo sapiens; 4.3% in assay [7]; 9.09% in [8]; -14.7% in assay [9].

`CS(=O)(=O)NC[C@]12COC[C@H]1CN(C(=O)C1CCCCC1)C2`: the Percent Effect in assay [1] is -1.23%; in assay [2], 0%; in assay [3], 2.98%; in [4] it was -0.175%; in the assay on Trypanosoma cruzi, -1.47%; in [5], 14.3%. The Percent Effect is 17.7% in [6]; -0.518% in the assay filed under Homo sapiens; -20.5% in [7]; -25.6% in [8]; 3.02% in [9].

Take `Cc1nc(C)n(C2CCCN(C(=O)c3cc4ccccc4n3C)C2)n1` (stereo unspecified): the Percent Effect in [1] is -3.87%; in [2], 7.79%; in assay [3], -8.41%; in [4], 1.64%; in the assay with Trypanosoma cruzi, 5.78%; in [5], 0.632%. Moreover, the Percent Effect is 6.71% in assay [6]; 17.1% in the assay listed under Homo sapiens; 7.62% in assay [7]; 9.41% in [8]; -16.3% in [9].

Regarding `CSCCNC(=O)c1ccc(OC2CCN(CC(C)(C)C)CC2)c(Cl)c1`, the Percent Effect was -3.94% in [1]; 8.11% in assay [2]; -0.678% in assay [3]; 31.3% in [4]; 7.53% in the assay with Trypanosoma cruzi; 0.248% in [5]. Also, the Percent Effect in assay [6] was 7.47%; in the assay listed under Homo sapiens, -3.54%; in [7], 2.15%; in assay [8] it was 8.64%; in [9], -9.27%.

Consider `CN1CCN(Cc2cscn2)CC(C(=O)N(C)C)C1` (stereo unspecified), for which the Percent Effect is -6.29% in assay [1]; 18.7% in assay [2]; -6.4% in [3]; -0.543% in assay [4]; 5.91% with Trypanosoma cruzi; -3.03% in assay [5]. Besides, the Percent Effect in assay [6] was 3.44%; in the assay listed under Homo sapiens, 5.65%; in [7], 8.51%; in assay [8], 14.1%; in assay [9] it was -4.45%.

Consider `COCc1cccc(CNC(=O)CN2CCCC2c2noc(C)n2)c1` (stereo unspecified), for which the Percent Effect in assay [1] is -2.68%; in assay [2], 23.7%; in [3] it was -2.93%; in assay [4] it was 3.2%; in the assay on Trypanosoma cruzi, 5.83%; in assay [5] it was -2.68%. Also, the Percent Effect is 15.5% in [6]; 1.75% in the assay listed under Homo sapiens; 4.41% in [7]; 24.4% in assay [8]; -13% in assay [9].
